The record followed here is PubChem BioAssay AID1508600 (Functional Genomics Laboratory (NCATS/FGL), 2020).

Out of some 53,000 sequences screened, about 3,700 (7%) were called active.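 How the source made its calls: active means gene knockdowns whose robust z-score for IL-1 alpha signal is at least 2 or at most -2, so actives lie on both sides; inactive means the rest.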 The sample as a whole holds a higher share of actives than the screen did.

This assay is described as follows: Components of the Cytosolic LPS Sensing Pathway: Gene Identification via Genome-wide siRNA Screen.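 Further: robust z of the log signal after scaling to non-targeting control siRNA wells of the plate.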 The following applies: RAW264.7 macrophages, IL-1a HTRF, actives lie on both sides, screened at 100 nM (by protocol), cells primed 5 h with Pam3CSK4 first. In a few lines: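 Cells (RAW264.7, 1×10^4 per well) were transfected with siRNA at 100 nM and cultured 48h at 37 degrees C. Pam3CSK4 was added for 5 hours; LipidA transfection followed for 24 hour. IL-1a was then measured by HTRF.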
(In TR-FRET formats the signal depends on donor and acceptor labels being close together.)
With CCCUCAUACCGCUUAGAACTT against Tctex1d4, the z-score was -0.786 (inactive).
The figure for CGUGAAUCACUAUACAUAATT against A630052C17Rik is -1.39 (inactive); for GGAAAUCACGACCAUGGCGTT against Gtf2b it is 0.0198 (inactive).
With GGUCAUUCUUAAUUGUUCATT against Kpna6 the figure was 0.939 (inactive).
As to GCGUAAGGAAUUGUCUAACTT against Hoxd12, the z-score was 4.05 (active).
With GGACUAGUCCUAAGAAGAGTT against Rbmxl2 the figure was -1.27 (inactive); with GGCAGUGCCAAUGAACAAGTT against Elob, 0.591 (inactive).
The figure for GGUUUCGUACCAUGAAACATT against Stx2 is -0.147 (inactive); for GGGCACACAUAUGACCGUUTT against Rrad it is 0.261 (inactive); for CACAGAACAUCAUCUCCCATT against Olfr887 it is -2.79 (active).
On to GCGAAUGAUAUGUAUCAGATT against Pik3r1, for which the z-score is 0.647 (inactive).
The figure for CCGUUGCCUGAUAAGUUCUTT against Klf3 is 0.576 (inactive); for GGGUGUCAACCCUUUAGAUTT against C130026I21Rik it is 0.685 (inactive).
With GCCAGGAAACGACAAUAAATT against Slc5a11 the figure was 0.731 (inactive); with “GGUCUUCUGAAGAUGGCGUTT against Pja2”, 1.39 (inactive); with GGGUCCUUUUUAGCUGUAGTT against Vdac1, 3.83 (active).
With GGUCUGUACUUGUUUAGAATT against Vwa3b the figure was 0.42 (inactive).
With GGCAAUACGUAACAUGCCATT against Slc6a4, the z-score is -0.148 (inactive).
With GCUAGACCUAAGGAGCAAATT against Axin1 the figure was 3.59 (active); with GGCUAUCUGCUUAUGCUGGTT against Ptch2, -0.314 (inactive).
With GGAUGAUCAUUCUAGCUGUTT against Hormad1 the figure was 0.836 (inactive).
The figure for CCUGUAUUUUACGAUCUUUTT against Best1 is 0.103 (inactive); for GGUUUUGGUAUCUCCAUGGTT against Olfr2 it is -0.48 (inactive); for GGGCUUCACCCUCAUACAATT against Pirt it is 2.26 (active).
Turning to GGUGGAAAGAGAGAGCUACTT against Slc12a7, the z-score was 0.458 (inactive).
Regarding GGAAAAGGUCAUUAUCAUUTT against Hsf3, the z-score is -2.11 (active).
In the case of GGGCCAGCAAGGAAAGAAUTT against Pitx2, the z-score was -1.37 (inactive).
With GCUAUUGGGACUUAGAACATT against Slc26a9 the figure was 0.191 (inactive); with GGAAGACUUGAGAAAUCACTT against Coro1c, 1.24 (inactive); with GGUUGGGCUGCCAAGUUUGTT against Fdx1, 1.96 (inactive).
Consider GGCAGUAUGAGAGGUAUUUTT against Entpd7, for which the z-score is 0.345 (inactive).
With GAAAGUUUACGGGAAAUCUTT against Klf13, the z-score is 2.04 (active).
CCCAAAUCCUACGAAGCCUTT against Tanc1: the z-score was -1.9 (inactive).
Turning to GCCAUUAAUGUACCAGGUUTT against Olfr894, the z-score was -0.202 (inactive).
With GCAUGUGGAGAAGAUGAGGTT against Tas2r143 the figure was 0.793 (inactive).
With GGCUAAAAUAAAGAAGAAGTT against Cfap100 the figure was 0.00546 (inactive).
Regarding GGCCAAAGUCGAAUCAUAUTT against Prmt2, the z-score is -0.252 (inactive).
With GGCCUUACCAAAUGGAAGUTT against Ifih1 the figure was 2.89 (active).
The figure for CGAGACUCUAUCUUUGUCCTT against St3gal3 is -0.785 (inactive); for GCAUGGUAUUAGAUGAUGATT against Nexn it is -1.69 (inactive); for GGUCAGUGGAGCUCUCUAUTT against Fam234a it is 1.43 (inactive).
The figure for CCACUAUCCCACCAAUCACTT against Lypd8 is -1.03 (inactive); for GGCUGUCUUAUUAAAGCUATT against A730013G03Rik it is -2.19 (active).
Turning to GCCUGUGGUGAUUCUCUUGTT against Tmem53, the z-score was -0.093 (inactive).
With GGCCUUUUCCAUAAACUUUTT against Ddx60, the z-score was 0.873 (inactive).
The figure for GGUCAUUGUCAAAGUCAAGTT against Nutm1 is 2.4 (active); for UGUACUGAUACAUACUUCCTT against Olfr1249 it is -0.487 (inactive); for GCUGGCUUCAUUUUACUUATT against Degs1 it is 0.126 (inactive).
Consider GGAAUCCUUGGACCUGAGGTT against Tnni3, for which the z-score is -2.11 (active).
The figure for GGAAACGAUGAAGAACAAATT against 4933427D06Rik is -0.714 (inactive); for CCCAACAAAUACCACUACATT against Usp20 it is -1.39 (inactive).
The figure for GUUACCUCGUGGAAAGCAUTT against Vmn1r43 is -0.345 (inactive).
The figure for GGAUCUUCCAAGUUGUCUGTT against Srm is 2.42 (active); for GGUUGAAAAGUAUCAAAGATT against Pus7l it is -0.359 (inactive); for GGCCACAAUGGAUCAGAUGTT against Gldn it is 1.53 (inactive).
For GGUAAGGUUACAGCACUGATT against Chac2, the z-score was -0.489 (inactive).
As for GCCCUAGGAGGAACUGAGUTT against Olfr458, the z-score is -2.54 (active).
The figure for GCGCGUGACAAGGAGGAUUTT against Ska3 is 1.03 (inactive); for CGAGAAAAUGGAUUCUACCTT against Atp10d it is 0.314 (inactive); for GGAAGUAGGACUAGCCAUCTT against Akr1c6 it is 3.37 (active).
The figure for GCCUAUAAGGAAUAACAAGTT against Cerkl is 1.27 (inactive); for GCUCAACAAGGAUACGGUGTT against Tnfrsf11a it is 0.704 (inactive).
With GGCAUUCACCAUACAAUGATT against Ufm1 the figure was 0.687 (inactive).
With CGGCGGUUUAAUGAAAAUATT against Cbfa2t2, the z-score is -2.58 (active).
The figure for GGAAUUCCACCUAAAAUUGTT against Ttn is 1.32 (inactive).
With GGAAUUUAGAAAAUGUGACTT against Vmn1r227, the z-score is -2.67 (active).
Take GCCAAACGAACAACAAAACTT against Chrm3: the z-score is -0.166 (inactive).
Take GGAGAAGUCAUGAAACAAATT against Prkn: the z-score was 0.349 (inactive).
With GGACAAAAGGCUGAGCAUCTT against Flt1 the figure was -0.235 (inactive).
As for CCAUGGAAUUCAAUUCCUUTT against Vmn2r66, the z-score was 0.0798 (inactive).
The figure for GGCAAAAAGGGAUGUUACCTT against Map1lc3b is -0.221 (inactive); for GGACAUGAAAGUUGACCUGTT against Mrps31 it is 0.465 (inactive); for GGGUAUGGUUUCAUCACUUTT against Boll it is -2.71 (active).
With “GUUCUUUUUCUUCGGUUCCTT against Olfr1020” the figure was 0.769 (inactive); with GGAUAAGGACCUCUUCUCUTT against Ubl7, -1.41 (inactive); with GGAUUUUGAAGACAUCUGUTT against Tubgcp4, 0.396 (inactive).
The figure for GCUUUGAGCAGCUAGGUUATT against Tpcn2 is 3.78 (active); for GCCAAAAAAGCUGUCAGUUTT against Nkx2-3 it is -1.11 (inactive).
For the sequence CGGUCUUUAUACACAUAUATT against Wnt7a, the z-score was -0.0297 (inactive).
GCAAUUUAAGUUUAGGAGATT against Heatr1: the z-score is -0.215 (inactive).
With CGGAUUCACAAGAACACCUTT against Pramel12 the figure was -0.157 (inactive).
The figure for GGAAGCAAUGUGAGAAAUUTT against Tmem91 is 2.54 (active); for GGUUGGUCACCUAAUCCAGTT against Aldh2 it is 0.523 (inactive); for CCUCUGUUGAACCAUCAUUTT against Gpr21 it is 0.127 (inactive).
With GGGAGCCAAUGAAAUCAAGTT against Hmbox1 the figure was 3.31 (active); with GGUGAAAACGUGGUUCCAGTT against Bsx, -0.0072 (inactive); with CCGAGACAUAUACAAAGGATT against Klkb1, -0.36 (inactive).
Turning to GGACUAAAUAGGUUUACCATT against Alx1, the z-score was 1.26 (inactive).
With GUAAGUUGUUUGAGGAAAGTT against Defb3 the figure was 2.08 (active).
Regarding GCUAGUCAUGCUACGGAAUTT against Aftph, the z-score is 0.601 (inactive).
The figure for GCCUAUACAACCCUAUUGUTT against Kazn is -0.879 (inactive); for GGAUCCUAGCCUUUUAUCATT against Cep70 it is -1.11 (inactive); for CCAGUCAUUGUGCUUGUUATT against Sox12 it is 0.929 (inactive).
In the case of CGGUAGAGUCAGCAUUUGATT against Sez6, the z-score is -0.231 (inactive).
With GGAUAGAGACUGCUGGGUUTT against Zfp579 the figure was 0.248 (inactive); with GGUGUUCAAAAAGUUUAACTT against Zswim1, 1.02 (inactive); with GGCAAAAGAACAAGAAACUTT against Orc1, -2.09 (active).
With GGGUUCAGGAGAACUAACUTT against Tmem40 the figure was -1.92 (inactive); with “GGAAGUCAAGCAAAAGUUUTT against Hsd17b7”, -0.516 (inactive); with GGAGACUGUGAUUGAGAUGTT against Rnf181, -0.401 (inactive).
The figure for CCACUAAUUACAGUAACAUTT against Akr1c20 is -1.11 (inactive).
With CGGCAUUUGCUAAUGGUCGTT against Actl6a, the z-score was -2.79 (active).
The figure for GCCUUAAGUGUUCAUGUAATT against Vhl is -0.872 (inactive); for GCCUUUACCCAAAUUAUCATT against Defb4 it is 0.567 (inactive); for “GGACGACAGGAACUGGCAATT against Fbxo9” it is 0.615 (inactive).
With GGAUCCAGAAAGUCCAGAUTT against Nt5c3b the figure was 0.918 (inactive); with GGAACGUGUUCAAAAGAGUTT against Sos1, 2.22 (active); with CCUAAAUUAGUAGGACGGUTT against Cdkn1a, 0.675 (inactive).
